Screening results (PubChem BioAssay)
Rce1 inh = yeast Rce1p protease inhibitors, primary screen, biochemical, fluorescence, cell-free homogeneous. CAAX prenyl protease 2 (Saccharomyces cerevisiae (strain ATCC 204508 / S288c)), Q03530. yeast membranes, quenched prenylated peptide cleavage fluorescence. calls only. 0.27% of 290,000 active. AID 2563, 2010;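 active = fall in fluorescence gain of 50% or more versus controls, with final raw signal at or below 3038400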
GC-B act = human GC-B receptor activators, primary screen, HEK293 GC-B cells, cGMP TR-FRET, EC30 CNP. Atrial natriuretic peptide receptor 2 (Homo sapiens), P20594. 0% at EC30 CNP, 100% saturating CNP. activation, % at 10 µM. 0.11% of 370,000 active. AID 1920062, 2024;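 active = activation at 10 µM reaching about 35% in either raw or pattern-adjusted values, limit read from the data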
NPR1 activator = GC-A stimulated cGMP production enhancers – HEK293 GC-A cells, cGMP TR-FRET, EC30 ANP, primary screen; activation, % at 10 µM; 0.14% of 370,000 active; 0% at EC30 ANP, 100% saturating ANP; in the data active = activation above about 40%
Efflux pump inh = inhibitors of Candida efflux pumps in yeast, primary screen, S. cerevisiae, Nile Red, multiplex. 0.44% of 330,000 active. S. cerevisiae Candida pump triplex. inhibition, % at 10 µM;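 active = plate passing quality check with inhibition over a set limit, or well fluorescence over plate mean plus 4 SD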;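 also: Nile Red retained in pooled yeast measured as flow cytometry median fluorescence; higher means more Nile Red kept so more efflux inhibition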
V-ATPase pH = regulators of yeast V-ATPase proton pumping, primary screen, pHLuorin cytosolic pH fluorescence; S. cerevisiae; response, % at 10 µM; 0.37% of 350,000 active; AID 504577, 2011; in the data active = response mostly above about 7.3%, no sharp cut-off; inactive = mostly below about 5.4%; also: actives read high
NSD2 HMT inh = NSD2 histone methyltransferase inhibitors, primary screen, biochemical, AlphaScreen, single concentration, set 2; AID 743445, 2014; 0.54% of 310,000 active; inhibition, % at 12.5 µM; NSD2 peptide methylation, 120 min; Histone-lysine N-methyltransferase NSD2 (Homo sapiens), O96028; in the data active = inhibition above about 50%
Numbers stand for hits; . = inactive; / = no result shown; + = active, no number. The list is not random: actives were taken first. Their share in the collection is about 1.6%.

SMILES | Rce1 inh | GC-B act | NPR1 activator | Efflux pump inh | V-ATPase pH | NSD2 HMT inh
O=[N+]([O-])c1cc2oc3c(c2c(C=NCc2ccncc2)c1O)CCCC3 | / | / | / | / | . | 65
O=C(OC12CCCN(C1)/C(=C/c1cccnc1)C2)C1CCCCC1 (stereo not given) | / | . | . | / | / | /
CC(C)Oc1ccc(-c2csc(N3CCC(C(N)=O)CC3)n2)cc1 | / | . | . | / | / | /
CCCCCCCCCCOC(=O)Cn1c(COc2ccccc2C)[n+](C)c2ccccc21 | + | / | / | . | . | /
c1coc(CSSCc2ccco2)c1 | / | . | . | . | 9.5 | /
COc1cccc(NCc2cc(=O)oc3cc(-c4ccccc4)c(O)cc23)c1 | . | . | . | . | 21 | .
COc1ccc(/C=C/c2ccncc2)cc1OC | / | . | . | . | . | .
Cc1cc(C)c2c(c1)-c1cc(C)nn1C(c1ccc3c(c1)OCO3)N2 (stereo not given) | + | . | . | . | . | .
CN1C2=NC(c3ccccc3)CC(=O)N2/C(=C\c2ccccc2)C1c1ccccc1C(F)(F)F (stereo not given) | / | . | . | / | / | /
CCN1C(=O)[C@H]2[C@@H](c3ccc(C)cc3)N3C(=O)N(c4cccc(Br)c4)C(=O)[C@@]3(Cc3ccccc3)[C@H]2C1=O | . | . | . | . | 13 | /
Cc1c(C(=O)O)cccc1-n1c(C)cc(/C=N/Nc2ccc([N+](=O)[O-])cn2)c1C | . | . | . | . | 16 | .
Cc1ccc(C2c3c(C)nn(-c4ccc([N+](=O)[O-])cc4)c3N=C3C(=O)Nc4ccccc4N32)cc1 (stereo not given) | . | / | / | 0.5 | / | /
Cc1ccc(OC[C@@H](O)CN2CCC(C(O)(c3ccccc3)c3ccccc3)CC2)cc1 | / | . | . | / | / | /
NC(=O)c1ccc(N=Cc2ccc([N+](=O)[O-])s2)cc1 | / | . | . | . | 113 | .
COC(=O)[C@H]1C[C@@]2(C)c3ccccc3N(S(=O)(=O)c3ccccc3)[C@H]2N1 | / | . | . | / | / | /
CC(Nc1cccc2ccccc12)C(=O)N/N=C/c1ccc([N+](=O)[O-])cc1 (stereo not given) | . | . | . | . | . | .
CC[n+]1ccccc1/C=C/c1ccc(N(C)C)cc1 | . | . | . | / | . | .
O=C(CSc1ccccc1)N1CCC(Oc2cccnc2)CC1 | / | . | . | / | / | /
O=C1c2ccccc2C(Nc2ccccc2)N1Cc1ccc2c(c1)OCO2 (stereo not given) | . | . | 62 | . | . | .
Cc1ccc(-c2nc(C3CCCN(S(=O)(=O)c4ccc(Cl)s4)C3)no2)cc1 (stereo not given) | / | . | . | / | / | .
COc1ccc(OC)c(CN2C(=O)CCCCC2(C)c2nnnn2C2CCCC2)c1 (stereo not given) | / | . | . | / | / | /
C#CCCCN([C@@H](CC(C)C)C(=O)OC)S(=O)(=O)c1ccc(F)cc1Br | / | . | . | / | / | /
Cc1cccc(C)c1OC1(c2ccccc2)OC(=O)c2ccccc21 (stereo not given) | . | . | . | . | . | .
COc1cc2[nH]c3c(=O)n(CCN4CCOCC4)cnc3c2cc1OC | + | . | . | . | . | .
COC(=O)C1CN(Cc2cn(CCOC(C)=O)nn2)CCS(=O)(=O)N1Cc1ccc(Cl)cc1 (stereo not given) | / | . | . | / | / | /
SMILES | Rce1 inh | GC-B act | NPR1 activator | Efflux pump inh | V-ATPase pH | NSD2 HMT inh
O=C1NCCN/C1=C\C(=O)c1ccc(Cl)cc1 | . | . | 41 | . | . | .
CN(C)c1cc(O)c(C(=S)Nc2ccccc2)c(N(C)C)c1 | + | . | . | . | . | /
O=C(CCN1CCOCC1)c1ccc(Cl)cc1 | . | . | 58 | . | . | .
O=C(NCCc1ccc(Cl)cc1)C1CCC(CNc2nc(=S)[nH]c3ccccc23)CC1 (stereo not given) | . | . | . | . | . | .
CCOc1cc(N2CCOCC2)c(OCC)cc1NC(=O)C(C)C | . | . | . | . | . | .
CCC(=O)Nc1cc(-c2nn(CC(=O)N3CCCCC3)c(=O)c3ccccc23)ccc1N1CCOCC1 | + | . | . | . | . | .
Cc1cc(C)nc(NC(=O)c2cc(-c3ccc4c(c3)OCO4)nc3ccccc23)c1 | . | . | . | . | 14 | .
